This is an account of results in the supplement of paper PMC10849652.

The full data set covers some 7,900 targets. This sample favours those with a hit. About 0.6% of all pairs of compound and target were hits. Values without a mark were called inactive.

Holding throughout (experiment): log2 fold change, soluble protein after heating vs DMSO (PISA); higher = thermal stabilisation; K562 cells, 10 uM, 30 min; active = over 0.2 and 3.5 SD of the protein, either way, in both replicates (recomputed)
Compound in assay [1]: NC(=O)Nc1cc(-c2cccc(F)c2)sc1C(=O)N[C@H]1CCCNC1
Put shortly:
(§1)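 K562 cells (2×10^6 cells/mL) were treated with 10 μM compound for 30 min, and aliquots were heated for 3 min over 48°C-58°C. Pooled aliquots were extracted in PBS with 0.5% NP-40 at 4°C, and the supernatant after 21,000xg for 90 min was measured by TMTpro 16plex LC-MS/MS with channel sums equalised. Reported thermal stability, relative to control samples and from duplicates, is a log2 fold change.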

Compound in assay [2]: NC(=O)c1cnc(N[C@@H]2CCCC[C@@H]2N)nc1Nc1cccc(-n2nccn2)c1
The essentials: as §1

Compound in assay [3]: NC1(c2ccc(-c3nc4ccn5c(=O)[nH]nc5c4cc3-c3ccccc3)cc2)CCC1
Put shortly:
as §1

Compound in assay [4]: NCC(=O)Nc1ccc(-n2nc(C(F)(F)F)cc2-c2ccc3c(ccc4ccccc43)c2)cc1
Put shortly:
as §1

Compound in a further assay: Nc1ccccc1NC(=O)c1ccc(CNC(=O)OCc2cccnc2)cc1 [entinostat]
The essentials:
as §1

Compound in the next assay: O=C(CCCCCCC(=O)Nc1ccccc1)NO [vorinostat]
The essentials: as §1

Compound in another assay: O=C(CCCCCCNC(=O)c1cnc(N(c2ccccc2)c2ccccc2Cl)nc1)NO [citarinostat]
Put shortly: as §1

Compound in a further assay: O=C(O)c1ccc2c(c1)nc(Nc1cccc(Cl)c1)c1ccncc12 [silmitasertib]
Put shortly:
as §1

Compound in assay [5]: O=C1NC(=O)C(c2cnc3ccccn23)=C1c1cn2c3c(cc(F)cc13)CN(C(=O)N1CCCCC1)CC2
Put shortly: as §1

Compound in assay [6]: c1cc(OCCN2CCCCC2)cc(-c2n[nH]c3ccc(-c4nnc[nH]4)cc23)c1
The essentials:
as §1

Compound in another assay: c1cn2cc(-c3ccc4cn[nH]c4c3)nc(Nc3ccc(N4CCOCC4)cc3)c2n1 [entospletinib]
The essentials:
as §1

Sequence of UniProt P55786 (P55786 whole entry, looked up): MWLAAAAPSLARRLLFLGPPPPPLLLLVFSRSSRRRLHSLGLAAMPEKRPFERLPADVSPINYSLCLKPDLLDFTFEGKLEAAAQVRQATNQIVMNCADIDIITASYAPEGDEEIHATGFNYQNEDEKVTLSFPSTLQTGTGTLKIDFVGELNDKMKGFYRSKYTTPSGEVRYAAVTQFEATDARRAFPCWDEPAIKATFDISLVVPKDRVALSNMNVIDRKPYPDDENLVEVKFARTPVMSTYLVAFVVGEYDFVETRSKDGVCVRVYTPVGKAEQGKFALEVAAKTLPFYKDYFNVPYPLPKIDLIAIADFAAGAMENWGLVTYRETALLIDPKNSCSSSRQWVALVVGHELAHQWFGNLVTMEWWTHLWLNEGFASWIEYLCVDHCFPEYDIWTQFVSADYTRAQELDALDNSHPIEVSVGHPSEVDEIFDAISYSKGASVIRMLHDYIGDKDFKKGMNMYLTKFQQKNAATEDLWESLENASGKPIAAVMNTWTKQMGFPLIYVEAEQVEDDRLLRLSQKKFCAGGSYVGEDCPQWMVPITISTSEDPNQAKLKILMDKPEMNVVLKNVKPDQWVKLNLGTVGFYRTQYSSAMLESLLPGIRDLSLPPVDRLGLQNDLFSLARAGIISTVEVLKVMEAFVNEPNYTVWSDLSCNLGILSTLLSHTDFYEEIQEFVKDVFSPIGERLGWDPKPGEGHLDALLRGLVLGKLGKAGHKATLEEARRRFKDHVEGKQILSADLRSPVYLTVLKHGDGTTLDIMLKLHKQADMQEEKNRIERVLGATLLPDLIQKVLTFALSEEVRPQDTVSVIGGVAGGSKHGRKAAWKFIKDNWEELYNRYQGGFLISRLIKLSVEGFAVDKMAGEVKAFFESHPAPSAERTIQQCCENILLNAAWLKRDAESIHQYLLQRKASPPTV
Sequence of UniProt O14950 (O14950 whole entry, looked up): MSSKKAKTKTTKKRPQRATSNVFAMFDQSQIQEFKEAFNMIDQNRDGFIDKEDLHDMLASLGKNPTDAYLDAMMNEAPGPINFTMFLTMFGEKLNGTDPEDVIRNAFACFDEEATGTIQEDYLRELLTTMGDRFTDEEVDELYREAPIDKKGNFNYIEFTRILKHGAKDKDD
Sequence of UniProt Q9UMY1 (Q9UMY1 whole entry, looked up): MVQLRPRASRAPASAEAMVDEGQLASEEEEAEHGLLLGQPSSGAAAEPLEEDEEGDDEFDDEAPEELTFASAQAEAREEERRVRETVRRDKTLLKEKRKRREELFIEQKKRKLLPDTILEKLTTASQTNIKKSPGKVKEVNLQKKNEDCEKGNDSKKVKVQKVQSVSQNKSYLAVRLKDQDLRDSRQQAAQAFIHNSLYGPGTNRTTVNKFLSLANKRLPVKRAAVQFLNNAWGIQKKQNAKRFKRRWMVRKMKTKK
Sequence of UniProt Q969V5 (Q969V5 whole entry, looked up): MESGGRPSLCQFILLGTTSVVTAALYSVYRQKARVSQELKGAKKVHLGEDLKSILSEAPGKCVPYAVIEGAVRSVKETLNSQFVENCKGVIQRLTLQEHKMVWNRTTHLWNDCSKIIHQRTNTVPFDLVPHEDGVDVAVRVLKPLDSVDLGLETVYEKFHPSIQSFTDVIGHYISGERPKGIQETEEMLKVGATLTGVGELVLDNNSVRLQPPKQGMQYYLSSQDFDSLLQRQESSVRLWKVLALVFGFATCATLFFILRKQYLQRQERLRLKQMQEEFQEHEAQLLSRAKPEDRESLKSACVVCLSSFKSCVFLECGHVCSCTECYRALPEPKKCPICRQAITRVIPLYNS
Sequence of UniProt Q96MF7 (Q96MF7 whole entry, looked up): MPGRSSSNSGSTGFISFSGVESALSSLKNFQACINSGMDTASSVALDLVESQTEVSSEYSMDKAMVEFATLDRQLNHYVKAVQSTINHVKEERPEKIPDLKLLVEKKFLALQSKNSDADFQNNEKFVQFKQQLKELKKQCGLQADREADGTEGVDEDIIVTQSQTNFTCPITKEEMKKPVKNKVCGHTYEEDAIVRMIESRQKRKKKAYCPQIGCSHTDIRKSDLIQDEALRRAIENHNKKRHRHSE
Sequence of UniProt O95169 (O95169 whole entry, looked up): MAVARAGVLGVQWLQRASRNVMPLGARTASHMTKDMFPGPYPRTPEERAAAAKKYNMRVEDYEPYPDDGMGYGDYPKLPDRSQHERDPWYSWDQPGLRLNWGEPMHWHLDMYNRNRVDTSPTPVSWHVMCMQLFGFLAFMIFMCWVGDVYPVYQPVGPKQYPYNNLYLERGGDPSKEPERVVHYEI
Sequence of UniProt Q8NBF2 (Q8NBF2 whole entry, looked up): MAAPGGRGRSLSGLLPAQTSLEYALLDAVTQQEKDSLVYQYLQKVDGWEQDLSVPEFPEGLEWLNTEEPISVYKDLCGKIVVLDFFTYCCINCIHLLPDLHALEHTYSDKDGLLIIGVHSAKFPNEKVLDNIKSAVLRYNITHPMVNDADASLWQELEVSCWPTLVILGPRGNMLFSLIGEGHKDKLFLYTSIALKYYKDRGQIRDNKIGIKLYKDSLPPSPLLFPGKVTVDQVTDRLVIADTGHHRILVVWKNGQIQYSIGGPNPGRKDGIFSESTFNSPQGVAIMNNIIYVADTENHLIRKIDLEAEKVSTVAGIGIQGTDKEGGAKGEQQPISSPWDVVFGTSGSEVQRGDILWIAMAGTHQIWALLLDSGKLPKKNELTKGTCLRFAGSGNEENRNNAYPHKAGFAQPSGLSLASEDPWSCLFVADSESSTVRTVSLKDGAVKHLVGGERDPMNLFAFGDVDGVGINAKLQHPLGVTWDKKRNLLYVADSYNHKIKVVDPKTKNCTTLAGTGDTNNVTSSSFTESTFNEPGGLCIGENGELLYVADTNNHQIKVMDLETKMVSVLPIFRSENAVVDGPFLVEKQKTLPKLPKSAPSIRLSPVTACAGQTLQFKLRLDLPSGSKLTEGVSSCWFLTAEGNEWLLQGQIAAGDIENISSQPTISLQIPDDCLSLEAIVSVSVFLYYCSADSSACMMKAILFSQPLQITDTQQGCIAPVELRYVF
Sequence of UniProt P20585 (P20585 whole entry, looked up): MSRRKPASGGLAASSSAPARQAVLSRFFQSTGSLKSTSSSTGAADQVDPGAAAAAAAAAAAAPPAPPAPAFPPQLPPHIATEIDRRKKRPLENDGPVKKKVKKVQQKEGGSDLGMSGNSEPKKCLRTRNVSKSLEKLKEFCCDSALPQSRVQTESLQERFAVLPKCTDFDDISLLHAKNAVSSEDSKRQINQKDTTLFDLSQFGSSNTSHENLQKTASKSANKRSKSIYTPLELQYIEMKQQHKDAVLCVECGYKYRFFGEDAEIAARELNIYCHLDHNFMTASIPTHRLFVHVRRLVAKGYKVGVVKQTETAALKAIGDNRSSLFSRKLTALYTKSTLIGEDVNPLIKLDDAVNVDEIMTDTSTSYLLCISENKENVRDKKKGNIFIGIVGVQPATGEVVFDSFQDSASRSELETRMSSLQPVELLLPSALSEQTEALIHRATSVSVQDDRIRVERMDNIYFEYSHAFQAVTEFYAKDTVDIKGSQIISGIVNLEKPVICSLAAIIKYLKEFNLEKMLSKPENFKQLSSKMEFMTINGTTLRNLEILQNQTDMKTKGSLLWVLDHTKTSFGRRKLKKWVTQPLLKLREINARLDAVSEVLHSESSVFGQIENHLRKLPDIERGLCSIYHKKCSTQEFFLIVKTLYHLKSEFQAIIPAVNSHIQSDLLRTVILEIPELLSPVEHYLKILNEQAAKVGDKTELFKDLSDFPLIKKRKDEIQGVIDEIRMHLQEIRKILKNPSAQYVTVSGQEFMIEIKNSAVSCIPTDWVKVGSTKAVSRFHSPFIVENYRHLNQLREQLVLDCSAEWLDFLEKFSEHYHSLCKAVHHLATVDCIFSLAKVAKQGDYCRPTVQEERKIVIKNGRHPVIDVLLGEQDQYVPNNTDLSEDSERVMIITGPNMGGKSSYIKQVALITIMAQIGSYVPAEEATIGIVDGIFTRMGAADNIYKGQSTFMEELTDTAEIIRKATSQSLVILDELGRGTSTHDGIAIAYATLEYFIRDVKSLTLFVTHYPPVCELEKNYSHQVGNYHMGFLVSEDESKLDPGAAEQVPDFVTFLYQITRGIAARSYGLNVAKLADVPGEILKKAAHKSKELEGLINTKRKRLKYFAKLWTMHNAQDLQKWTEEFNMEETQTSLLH
Sequence of UniProt Q9BWT6 (Q9BWT6 whole entry, looked up): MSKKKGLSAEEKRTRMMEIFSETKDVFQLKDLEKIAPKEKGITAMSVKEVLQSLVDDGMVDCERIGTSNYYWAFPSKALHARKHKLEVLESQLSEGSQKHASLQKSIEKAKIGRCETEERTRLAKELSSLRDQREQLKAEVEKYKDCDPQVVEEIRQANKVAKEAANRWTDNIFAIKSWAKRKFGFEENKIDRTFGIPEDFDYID

Consider NPEPPS (UniProt P55786), for which the log2 fold change in assay [1] was -0.02; in assay [2], -0.035; in assay [3], -0.046; in [4], -0.041; with entinostat, -0.007; in the assay with vorinostat, 0.076. The log2 fold change was 0.048 with citarinostat; -0.038 with silmitasertib; -0.003 in [5]; -0.03 in assay [6]; -0.007 in the assay with entospletinib.
Consider MUL1 (UniProt Q969V5), for which the log2 fold change was -0.029 in assay [1]; -0.041 in assay [2]; 0.648 (active) in assay [3]; -0.024 in [4]; -0.007 with entinostat; 0.086 with vorinostat. In addition, the log2 fold change was -0.002 with citarinostat; -0.018 in the assay with silmitasertib; -0.021 in assay [5]; -0.049 in assay [6]; -0.005 with entospletinib.
For the target MND1 (UniProt Q9BWT6), the log2 fold change was -0.024 in [1]; -0.012 in assay [2]; -0.118 in [3]; -0.119 in assay [4]; 0.041 with entinostat; -0.11 with vorinostat. Further, the log2 fold change in the assay with citarinostat was -0.033; with silmitasertib, -0.014; in assay [5], -0.042; in [6] it was -0.146; with entospletinib it was 0.047.
Consider MRPS15 (UniProt P82914), for which the log2 fold change in assay [1] is 0.039; in assay [2], 0.06; in [3] it was -0.057; in assay [4] it was 0.119; in the assay with entinostat, 0.072; with vorinostat, 0.077. In addition, the log2 fold change with citarinostat is 0.028; in the assay with silmitasertib, -0.114; in assay [5], 0.085; in assay [6], -0.031; with entospletinib, 0.044.
With NSMCE2 (UniProt Q96MF7), the log2 fold change in assay [1] is 0.065; in assay [2] it was -0.027; in assay [3], -0.008; in [4] it was -0.046; with entinostat, -0.115; with vorinostat, 0.128. Further, the log2 fold change was -0.04 with citarinostat; 0.055 with silmitasertib; -0.068 in assay [5]; -0.069 in assay [6]; -0.052 with entospletinib.
As for NHLRC2 (UniProt Q8NBF2), the log2 fold change in assay [1] is -0.077; in [2], -0.02; in [3], -0.171; in [4], -0.065; in the assay with entinostat, 0.009; with vorinostat it was 0.02. For the same target, the log2 fold change with citarinostat is -0.007; in the assay with silmitasertib, 0.009; in [5] it was -0.063; in assay [6], -0.015; with entospletinib it was 0.097.
With MYL12B (UniProt O14950), the log2 fold change was 0.09 in [1]; 0.084 in assay [2]; -0.013 in [3]; 0.055 in assay [4]; 0.029 with entinostat; -0.004 in the assay with vorinostat. The log2 fold change was 0.045 in the assay with citarinostat; -0.037 in the assay with silmitasertib; -0.042 in assay [5]; 0.026 in assay [6]; -0.03 in the assay with entospletinib.
MRPS10 (UniProt P82664): the log2 fold change is -0.014 in [1]; 0.004 in assay [2]; -0.052 in [3]; 0.011 in [4]; -0.033 in the assay with entinostat; 0.057 with vorinostat. Further, the log2 fold change with citarinostat was 0.07; in the assay with silmitasertib, -0.048; in [5], 0; in assay [6] it was -0.08; in the assay with entospletinib it was 0.054.
In the case of NOL7 (UniProt Q9UMY1), the log2 fold change in assay [1] is 0.107; in assay [2], 0.131; in assay [3], 0.316; in assay [4] it was 0.177; with entinostat, -0.079; with vorinostat, -0.042. Besides, the log2 fold change was -0.101 with citarinostat; 0.166 in the assay with silmitasertib; 0.121 in assay [5]; -0.218 in [6]; 0.033 in the assay with entospletinib.
For MSH3 (UniProt P20585), the log2 fold change in assay [1] is -0.175; in assay [2], -0.001; in [3], -0.126; in [4], -0.007; in the assay with entinostat, -0.032; in the assay with vorinostat it was -0.017. Also, the log2 fold change was 0.031 with citarinostat; 0.034 with silmitasertib; -0.069 in assay [5]; -0.019 in assay [6]; -0.095 in the assay with entospletinib.
Take NDUFB8 (UniProt O95169): the log2 fold change in [1] is 0.028; in [2], 0.083; in assay [3], -0.008; in [4], 0.02; with entinostat it was 0.113; with vorinostat, -0.075. Moreover, the log2 fold change with citarinostat is -0.016; with silmitasertib it was 0.004; in assay [5] it was -0.172; in [6] it was -0.036; in the assay with entospletinib, 0.067.
